We go through 21 molecules from PubChem BioAssay (NCI).

The structures appear in SMILES notation. About 79,000 compounds went through this panel and 15% of them were active in at least one assay; those are over-represented in the sample as a whole. Unmarked numbers belong to inactive results. Activity calls are given as the source filed them. Cut-off read from the data, not from the text of the source: active = growth inhibition above about 70%; inactive = the rest.

Assay [1] is described as follows: NCI Yeast Anticancer Drug Screen. Data for the rad50 strain (AID 155).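 Note: 0% = growth of vehicle-only cultures of the same strain.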 The note with it: S. cerevisiae rad50 strain growth inhibition; at 50.0 µM; stronger effect = higher value. Summed up:
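Readout: growth inhibition relative to vehicle-treated cultures. Compound exposure was carried out in a genetically defined yeast strain deficient in DNA damage repair.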

Assay [2] can be described thus: NCI Yeast Anticancer Drug Screen. Data for the mec2-1 strain (AID 157). The following applies: S. cerevisiae mec2-1 strain, at 50.0 µM, stronger effect = higher value. The procedure, abridged:
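Growth inhibition is read against vehicle-treated controls after compound exposure of the mec2-1 yeast strain, which is defective in DNA damage repair or cell cycle control.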

Assay [3] in a line: NCI Yeast Anticancer Drug Screen. Data for the sgs1 mgt1 strain (AID 161).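 Note: 0% = growth of cultures given vehicle only.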 The note with it: S. cerevisiae sgs1 mgt1 strain, at 50.0 µM, stronger effect = higher value. Summed up:
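Percent growth inhibition was derived by comparing compound-exposed mutant yeast with vehicle-exposed cultures. The strain carries alterations in DNA damage repair.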

Assay [4] can be described thus: NCI Yeast Anticancer Drug Screen. Data for the cln2 rad14 strain (AID 165).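 Note: 0% = growth equal to vehicle treated cultures.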 The note with it: S. cerevisiae cln2 rad14 strain, at 50.0 µM, stronger effect = higher value. The procedure, abridged: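 Growth inhibition, relative to vehicle-treated controls, is the read-out. The test organism is a yeast strain with defined genetic alterations, cln2 rad14.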
A short description of assay [5]: NCI Yeast Anticancer Drug Screen. Data for the bub3 strain (AID 167). The following applies: S. cerevisiae bub3 mutant strain, at 50.0 µM, stronger effect = higher value. The procedure, abridged: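 Readout: yeast growth inhibition, expressed relative to vehicle-only wells. The test organism is a mutant strain from a panel with lesions in DNA repair or checkpoint genes.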
The nature of assay [6]: NCI Yeast Anticancer Drug Screen. Data for the mlh1 rad18 strain (AID 175). The following applies: S. cerevisiae mlh1 rad18 strain growth inhibition; at 50.0 µM; stronger effect = higher value. Summed up: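 Cells of a genetically altered yeast strain, deficient in DNA damage repair, were treated with compound. Their growth was then compared with that of vehicle-treated cultures to give inhibition.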

For the molecule `O=C(c1ccccc1)c1ccc(C(=O)c2ccccc2)cc1`, the growth inhibition in assay [1] was -0.35%; in assay [2] it was -1.85%; in assay [3], -19.2%; in assay [4], -6.15%; in assay [5], -9.35%; in assay [6] it was -19.3%.
Consider `CCOC(=O)/C(=C/c1cn(C(C)=O)c2ccccc12)P(C)(=O)OCC` (stereo unspecified), for which the growth inhibition in assay [1] is 33.2%; in assay [2], 52.5%; in assay [3], 55.5%; in assay [4], 40%; in assay [5] it was 53.5%; in assay [6], 22.2%.
With `N#CCCCCCCn1cnc2c(=S)nc[nH]c21`, the growth inhibition is 4.9% in assay [1]; 9.55% in assay [2]; 17.9% in assay [3]; -13% in assay [4]; -4.7% in assay [5]; 22.4% in assay [6].
As to `O=c1c(-c2ccccc2)nc2ccccc2n1CC1CCCN2CCCC[C@H]12` (stereo partly specified), the growth inhibition in assay [1] is 3.9%; in assay [2], -10%; in assay [3] it was 18.3%; in assay [4] it was -38.9%; in assay [5], 22.7%; in assay [6], 19.4%.
`O=C(O)CC(C(=O)O)C1c2ccccc2-c2ccccc21` (stereo unspecified): the growth inhibition is -0.1% in assay [1]; -27.2% in assay [2]; -40.4% in assay [3]; -17.2% in assay [4]; -49.2% in assay [5]; 3.6% in assay [6].
For the molecule `COC(=O)c1ccccc1C(=O)O`, the growth inhibition was 17.1% in assay [1]; 4.05% in assay [2]; 11.6% in assay [3]; -10.1% in assay [4]; 3.4% in assay [5]; 23.2% in assay [6].
On to `CCOCCOC(=O)CCC1CCCCC1`, for which the growth inhibition in assay [1] was 29.8%; in assay [2], 16.5%; in assay [3], 9.1%; in assay [4] it was 11.2%; in assay [5], 19%; in assay [6] it was 29.6%.
For `CC(=O)N(C)c1ccc(NC(=O)Nc2c(C)cccc2C)cc1`, the growth inhibition in assay [1] was 6.55%; in assay [2], 10%; in assay [3] it was 10.7%; in assay [4], 4.85%; in assay [5] it was 19.6%; in assay [6], 15.6%.
For `O=C1OC2=C(CCCCC2)C(N2CCCCC2)C12SCCCS2` (stereo unspecified), the growth inhibition is -7.9% in assay [1]; -6.2% in assay [2]; -5.2% in assay [3]; -17.3% in assay [4]; -3.25% in assay [5]; -14.9% in assay [6].
For the molecule `COc1ccc(C2(C=O)CN(C)CN2)cc1` (stereo unspecified), the growth inhibition in assay [1] was -7.2%; in assay [2], -3.95%; in assay [3], -14.7%; in assay [4], -21.2%; in assay [5] it was -13.8%; in assay [6] it was -7.2%.
In the case of `O=S(/N=C/c1ccccc1)c1ccc(Cl)cc1` (stereo unspecified), the growth inhibition in assay [1] was -7.6%; in assay [2], 4.5%; in assay [3], 12.4%; in assay [4], 13.9%; in assay [5], 9.4%; in assay [6], 13%.
Consider `Oc1ccc2ccccc2c1C=NCCS`, for which the growth inhibition in assay [1] is 24.9%; in assay [2], 6.25%; in assay [3] it was 2.7%; in assay [4] it was -25.6%; in assay [5], -3.4%; in assay [6], 3.15%.
For the molecule `CC(C)C1OCC=CCO1`, the growth inhibition is 7.65% in assay [1]; -6.7% in assay [2]; -13.2% in assay [3]; -9.85% in assay [4]; 13.7% in assay [5]; -3% in assay [6].
`Oc1cccc(N2CCN(c3cccc(O)c3)CC2)c1`: the growth inhibition is 2.45% in assay [1]; -26.9% in assay [2]; 3.7% in assay [3]; 9.15% in assay [4]; 5.85% in assay [5]; -15% in assay [6].
On to `COc1ccc(/C(C#N)=C/c2ccc(N(C)CCC#N)cc2)cc1`, for which the growth inhibition in assay [1] was 28.2%; in assay [2] it was -24.1%; in assay [3] it was 24.2%; in assay [4], -8.75%; in assay [5], 15.2%; in assay [6] it was 24.5%.
Consider `CCCCCCCCCCCC[N+](C)(C)Cc1cc(=O)c(O)co1`, for which the growth inhibition in assay [1] was 71.7% (active); in assay [2], 43.6%; in assay [3], 74.1% (active); in assay [4] it was 78.8% (active); in assay [5], 65%; in assay [6], 27.2%.
In the case of `CCOC(=O)C(=O)c1c[nH]c2ccccc12`, the growth inhibition in assay [1] was -3.35%; in assay [2] it was 2.45%; in assay [3] it was -2.5%; in assay [4], -12.1%; in assay [5], 6.4%; in assay [6], 10%.
As for `CCCC1OC(c2ccc(OC)cc2)OCC1CC` (stereo unspecified), the growth inhibition is 2.65% in assay [1]; 0.95% in assay [2]; -0.3% in assay [3]; -16.4% in assay [4]; 30.9% in assay [5]; -0.75% in assay [6].
With `CN(C)C=S`, the growth inhibition in assay [1] was -4.6%; in assay [2], 1.9%; in assay [3] it was -9.85%; in assay [4] it was -12.6%; in assay [5], -13.1%; in assay [6] it was -4%.
For the molecule `Cc1ccc(CS(=O)(=O)c2ccc(C)cc2)cc1`, the growth inhibition is -3.3% in assay [1]; -0.45% in assay [2]; -4.2% in assay [3]; -36.8% in assay [4]; -22.9% in assay [5]; -2.35% in assay [6].
In the case of `CC(C)(O)C(c1ccccc1)S(=O)(=O)O` (stereo unspecified), the growth inhibition in assay [1] is -2.5%; in assay [2] it was -18.6%; in assay [3], -0.3%; in assay [4] it was -27.4%; in assay [5], -0.45%; in assay [6] it was 48.5%.
